High-throughput results deposited in PubChem BioAssay by several laboratories.
TMEM16A inh: blocks the mouse calcium-activated chloride channel TMEM16A; Q8BHY3; 310,000 tested, 1.2% active; AID 588511; normalized B-score (activity score, 25-100; higher = stronger inhibition) at 10 µM; HEK293 TMEM16A/YFP iodide influx fluorescence, ionomycin;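 active = ratio plate-corrected score three or more library SD toward inhibition, starting fluorescence score within five deviations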;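 also: score derived from kinetic fluorescence span divided by baseline fluorescence per well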
TMEM16A act: activates or potentiates the mouse TMEM16A chloride channel; Q8BHY3; HEK293 TMEM16A/YFP-H148Q/I152L, iodide quench fluorescence; hits give low values; B-score at 10 µM; 340,000 tested, 0.3% active;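 active = fluorescence-ratio B-score plate-corrected deviation score at least 3 library SD below zero, with starting fluorescence score within 5 deviations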;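 also: channel opened by trigger with iodide after compound preincubation; score built on the fluorescence ratio of max minus min over baseline; more negative score means more quench and so TMEM16A activation or potentiation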
CHT block: inhibits the human high affinity choline transporter; B-score at 10 µM; AID 488975; 310,000 tested, 0.86% active; CHT-expressing cells, membrane potential dye, choline response; hits give low values; Q9GZV3;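 active = B-score over 3 SD under the library average, and starting fluorescence ratio not unusually high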;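 also: choline stimulus applied at its EC90 after an EC20 pre-addition; B-score computed on integrated fluorescence ratio after choline addition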
Kir21 inh: inhibitors of mouse Kir2.1 inward-rectifier potassium channel; AID 1672; P35561; HEK293-Kir2.1, FluxOR thallium flux fluorescence; hits give low values; B-score at 10 µM; 310,000 tested, 0.85% active;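 active = fluorescence ratio B-score at or below minus 3 SD of library scores, with starting-brightness B-score within 2 SD, cut at about -4.2 in these data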;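 also: channel flux triggered by added potassium and thallium sulfate stimulus; B-score of peak minus minimum fluorescence over baseline after thallium stimulus; more negative B-score means stronger Kir2.1 block with less thallium influx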
CHT allo act: allosteric activators of human choline transporter CHT. 310,000 tested, 0.49% active. B-score at 10 µM. CHT-expressing cells, membrane potential dye, choline EC20; hits give high values; LV-AA mutant CHT in HEK293 cells;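 active = initial fluorescence not abnormally high and integrated response B-score, plate-corrected, over 3 SD above library mean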
Rce1 inh: blocks yeast Ras-converting enzyme. calls only. Q03530. AID 2563. yeast membranes, quenched prenylated peptide cleavage fluorescence. 290,000 tested, 0.27% active;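 active = fall in fluorescence gain of 50% or more versus controls, with final raw signal at or below 3038400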;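 also: plate controls were neutral control wells for no effect and wells lacking membranes for full effect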
Target sequence (Q03530 whole entry, looked up): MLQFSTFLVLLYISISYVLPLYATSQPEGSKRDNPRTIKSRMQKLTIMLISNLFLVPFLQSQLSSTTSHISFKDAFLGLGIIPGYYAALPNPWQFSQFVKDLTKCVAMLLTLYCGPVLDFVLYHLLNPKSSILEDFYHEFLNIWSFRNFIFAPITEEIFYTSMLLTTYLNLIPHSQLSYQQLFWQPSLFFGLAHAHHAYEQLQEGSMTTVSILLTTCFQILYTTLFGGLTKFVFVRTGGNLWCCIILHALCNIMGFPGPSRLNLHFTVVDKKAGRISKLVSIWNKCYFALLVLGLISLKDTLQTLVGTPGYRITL
* = called active by the depositor. Compounds with a hit are over-represented: about 3.2% of the library has one in this group of screens.

How did COc1ccc(C(=O)NC(Cn2ccnc2)C(C)(C)C)cc1OC1CCN(C(C)C)CC1 (stereo not drawn) do in these assays?
TMEM16A inh: inactive; TMEM16A act: inactive; CHT block: -8.7*; Kir21 inh: -0.08; CHT allo act: inactive; Rce1 inh: inactive

What do the screens show for `COc1cc(C)nc(N(Cc2ccccc2)S(=O)(=O)c2ccccc2)n1`?
TMEM16A inh: inactive; TMEM16A act: inactive; CHT block: inactive; Kir21 inh: 0.15; CHT allo act: inactive; Rce1 inh: inactive

What do the screens show for `CCCOC(=O)c1ccc(NC(=O)/C=C/c2cccs2)cc1`?
TMEM16A inh: 25*; TMEM16A act: inactive; CHT block: inactive; Kir21 inh: -0.32; CHT allo act: inactive; Rce1 inh: inactive

Results for CCOc1ccc(C(=O)C(CCC(CN(C)C)C(=O)c2ccc(OCC)cc2)CN(C)C)cc1 (stereo not drawn) ?
TMEM16A act: inactive; Kir21 inh: -0.67; Rce1 inh: inactive

Results for CC(C)Oc1ccc(C(CC(=O)O)NC(=O)C(Sc2ccccc2)c2ccccc2)cc1 (stereo not drawn) ?
TMEM16A inh: inactive; TMEM16A act: inactive; CHT block: inactive; Kir21 inh: 2.5; CHT allo act: inactive; Rce1 inh: inactive

Results for COCCCNc1nc(N)c([N+](=O)[O-])c(Nc2cc(OC)ccc2OC)n1 ?
TMEM16A inh: inactive; TMEM16A act: inactive; CHT block: inactive; Kir21 inh: -0.04; CHT allo act: inactive; Rce1 inh: inactive

What do the screens show for `CCc1ccccc1N(C)S(=O)(=O)c1ccc(-c2cc(C)no2)s1`?
TMEM16A inh: inactive; TMEM16A act: -28*; CHT block: inactive; Kir21 inh: 0.97; CHT allo act: inactive; Rce1 inh: inactive

How did [O-][n+]1c2c(c3c4non(O)c4ccc31)CCCC2 do in these assays?
TMEM16A inh: 100*; TMEM16A act: inactive; CHT block: inactive; Kir21 inh: -4.7; CHT allo act: inactive; Rce1 inh: inactive

How did Cc1cccc(-c2nc(CN3CCCC(C(=O)NC4CCC(C)CC4)C3)c(C)o2)c1 (stereo not drawn) do in these assays?
TMEM16A inh: inactive; TMEM16A act: inactive; CHT block: inactive; Kir21 inh: -0.03; CHT allo act: inactive; Rce1 inh: inactive

Results for Cc1ccc(CN2CCN(Cc3cccn3-c3nccs3)CC2CCO)cc1 (stereo not drawn) ?
TMEM16A inh: inactive; TMEM16A act: inactive; CHT block: inactive; Kir21 inh: 1.7; CHT allo act: inactive; Rce1 inh: inactive

Results for COc1cccc(NC(=O)CSc2c3c(nc4ccccc24)CCCC3)c1 ?
TMEM16A inh: inactive; TMEM16A act: inactive; CHT block: inactive; Kir21 inh: -5.8*; CHT allo act: inactive; Rce1 inh: inactive

How did C[C@H]1CN([C@@H](C)CO)C(=O)Cc2cc(NC(=O)C3CC3)ccc2O[C@H]1CN(C)Cc1ccc(C(=O)O)cc1 do in these assays?
TMEM16A act: inactive

What do the screens show for `O=C1N(Cc2cccc(Cl)c2)C[C@@H]2C[C@@H](c3c[nH]c4ccccc34)N3CCC[C@@]123`?
TMEM16A inh: inactive; TMEM16A act: -4.6*; CHT block: inactive; Kir21 inh: -0.1; CHT allo act: inactive; Rce1 inh: inactive

Results for O=C(Nc1cccc(-c2cccc(Cl)c2)c1)C1CCN(Cc2ccc(CO)o2)CC1 ?
TMEM16A inh: inactive; TMEM16A act: inactive; CHT block: inactive; Kir21 inh: -6.1*; CHT allo act: inactive; Rce1 inh: inactive

Results for CC(C)Cc1ccc(CN2CCCC(NC(=O)c3cnc4ccccn4c3=O)C2)cc1 (stereo not drawn) ?
TMEM16A inh: 25*; TMEM16A act: inactive; CHT block: inactive; Kir21 inh: 0.47; CHT allo act: inactive; Rce1 inh: inactive

Results for Cc1c(C(=O)Nc2ccc(C(F)(F)F)cc2)sc2ncn(CC(=O)N3CCN(c4ccccn4)CC3)c(=O)c12 ?
TMEM16A inh: inactive; TMEM16A act: inactive; CHT block: inactive; Kir21 inh: 1.6; CHT allo act: inactive; Rce1 inh: inactive

Results for CSc1ccccc1NC(=O)CN(C)CC(=O)NCC(=O)Nc1ccc(F)cc1 ?
TMEM16A inh: inactive; TMEM16A act: inactive; CHT block: inactive; Kir21 inh: 0.15; CHT allo act: inactive; Rce1 inh: inactive

How did Cc1ccc(C(=O)Nc2ccc(Br)c(C(F)(F)F)c2)cc1 do in these assays?
TMEM16A inh: 100*; TMEM16A act: inactive; CHT block: inactive; Kir21 inh: -0.52; CHT allo act: inactive; Rce1 inh: inactive

What do the screens show for `COCCN(CCOC)C(=O)c1cc2sc3ccccc3c2s1`?
TMEM16A inh: inactive; TMEM16A act: inactive; CHT block: inactive; Kir21 inh: 0.02; CHT allo act: inactive; Rce1 inh: inactive

What do the screens show for `CCOc1ccc(OCC(O)CNC2CCN(Cc3ccccc3)CC2)cc1` (stereo not drawn)?
TMEM16A inh: inactive; TMEM16A act: inactive; CHT block: inactive; Kir21 inh: -0.13; CHT allo act: inactive; Rce1 inh: inactive

Results for Cc1ccccc1N/N=C/c1sc(=O)n(Cc2cccc(C(=O)O)c2)c1Cl ?
TMEM16A inh: 25*; TMEM16A act: inactive; CHT block: inactive; Kir21 inh: -2.9; CHT allo act: inactive; Rce1 inh: inactive

Results for COC(=O)CSc1nnc2c3c4c(sc3nc(-n3nc(C)cc3C)n12)COC(C)(C)C4 ?
TMEM16A inh: inactive; TMEM16A act: inactive; CHT block: inactive; Kir21 inh: 1.6; CHT allo act: inactive; Rce1 inh: inactive

How did O=C(NNc1ccc([N+](=O)[O-])cn1)Nc1ccc(N=Nc2ccccc2)cc1 do in these assays?
TMEM16A act: inactive

Results for CC1CCN(CCCNC(=O)c2cn(C)c3ccc(S(=O)(=O)N4CCCC4)cc3c2=O)CC1 ?
TMEM16A inh: inactive; TMEM16A act: inactive; CHT block: inactive; Kir21 inh: 1.8; CHT allo act: 6.8*; Rce1 inh: inactive

What do the screens show for `CNc1c(NS(=O)(=O)c2cc(OC)ccc2OC)c(=O)oc2ccccc12`?
TMEM16A inh: inactive; TMEM16A act: inactive; CHT block: inactive; Kir21 inh: -0.42; CHT allo act: inactive

How did Cc1ccccc1OCCNc1cc(N2CCNCC2)ccc1[N+](=O)[O-] do in these assays?
TMEM16A inh: inactive; CHT block: inactive; Kir21 inh: -8.1*; CHT allo act: inactive; Rce1 inh: inactive

Results for O=c1cc(CSc2ccc(Cl)cc2)nc(-c2ccncc2)[nH]1 ?
TMEM16A inh: inactive; TMEM16A act: inactive; CHT block: inactive; Kir21 inh: 0.01; CHT allo act: inactive; Rce1 inh: inactive

Results for O=C(c1cnc(Cl)c(Cl)c1)N1CCC(Cc2ccccc2)CC1 ?
TMEM16A inh: inactive; TMEM16A act: inactive; CHT block: inactive; Kir21 inh: -0.05; CHT allo act: inactive; Rce1 inh: active

How did O=C(Nc1nnc(-c2cccs2)o1)c1cccc(F)c1 do in these assays?
TMEM16A inh: inactive; TMEM16A act: inactive; CHT block: inactive; Kir21 inh: 0.53; CHT allo act: inactive; Rce1 inh: inactive

What do the screens show for `Cc1ccc(S(=O)(=O)NCCSCc2ccccc2)cc1`?
TMEM16A inh: inactive; TMEM16A act: inactive; CHT block: inactive; Kir21 inh: -5.7*; CHT allo act: inactive; Rce1 inh: inactive
